Assay outcomes (PubChem BioAssay)
Tau fluor cs – counter-screen for tau fibril formation inhibitors | AID 1463 | tau K18 P301L Alexa594 fluorescence, heparin fibrillization | 280,000 tested, 0.93% active | Potency, µM (titrated, usually from 57.7 µM), without a hit: at the highest dose activity change, negative = decrease; active means well fitted curve in the direction sought with a large enough effect; inconclusive means small, poorly fitted or top-dose-only effect, or another doubt; inactive means no such curve, though single readings can be large; an effect the other way counts as inactive or inconclusive; further: nearly all actives have a fitted effect of over 55% in size
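Human K18 P301L tau (15 uM unlabeled plus 0.24 uM Alexa 594-labeled, final) in 100 mM sodium acetate pH 7 was mixed with compound and 20 uM heparin and incubated 6 hr at 37 C.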
ALDH1A1 block – blocks purified human ALDH1A1 activity. P00352. Purified ALDH1A1, NADH fluorescence, propionaldehyde substrate. Potency, µM (top dose mostly 75.3 µM), for inactives: top-dose activity, negative = inhibition, actives largely listed as inhibitors. 220,000 tested, 7.3% active. AID 1030;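 further: plate controls were no enzyme wells and a reference inhibitor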
Target sequence (P00352 whole entry, looked up): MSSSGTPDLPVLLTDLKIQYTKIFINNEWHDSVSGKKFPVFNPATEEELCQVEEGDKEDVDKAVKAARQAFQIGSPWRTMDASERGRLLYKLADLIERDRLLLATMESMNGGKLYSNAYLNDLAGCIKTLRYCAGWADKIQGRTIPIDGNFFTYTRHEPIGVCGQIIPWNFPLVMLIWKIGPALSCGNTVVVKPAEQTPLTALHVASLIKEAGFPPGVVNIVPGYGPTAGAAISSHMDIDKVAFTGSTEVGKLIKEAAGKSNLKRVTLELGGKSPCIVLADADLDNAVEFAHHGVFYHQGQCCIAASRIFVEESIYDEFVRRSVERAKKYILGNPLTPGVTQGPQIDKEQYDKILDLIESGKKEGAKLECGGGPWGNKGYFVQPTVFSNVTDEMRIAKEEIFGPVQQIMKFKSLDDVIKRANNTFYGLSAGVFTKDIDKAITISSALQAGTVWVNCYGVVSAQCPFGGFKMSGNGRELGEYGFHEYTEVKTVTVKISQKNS
Tau ThT inhib – inhibitors of human tau fibril formation, thioflavin T binding | 270,000 tested, 2.1% active | AID 1460 | Potency, µM (highest dose often 57.4 µM), for the others: at the top dose activity, negative = inhibition, most hits filed as inhibitors | recombinant tau K18 P301L (four-repeat tau fragment), heparin-induced fibrillization, ThT fluorescence; active means well fitted curve in the direction sought with a large enough effect; inconclusive means small, poorly fitted or top-dose-only effect, or another doubt; inactive means no such curve, though single readings can be large; an effect the other way counts as inactive or inconclusive; further: nearly all actives have a fitted effect of over 55% in size
Target sequence (P10636 561-689 P618L limits assumed): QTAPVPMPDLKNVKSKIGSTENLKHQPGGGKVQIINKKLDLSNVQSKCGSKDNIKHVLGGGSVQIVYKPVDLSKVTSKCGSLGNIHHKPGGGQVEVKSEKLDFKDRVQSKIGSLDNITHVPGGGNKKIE
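Aggregation was driven by heparin (20 uM final) acting on recombinant tau […] bearing P301L in 100 mM sodium acetate pH 7; fibrils were detected with Thioflavin T.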
HPGD block – HPGD (human) dehydrogenase inhibition. P15428. purified HPGD, NADH fluorescence kinetic, PGE2 substrate. Potency, µM, without a hit: at the top dose activity change, negative = inhibition, usual class: inhibitors. 150,000 tested, 4.3% active. AID 894
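NADH formation kinetics: reaction with 30 uM PGE2 and 1 mM NAD+ (final), 20 nM enzyme, Tris-HCl pH 8 with Tween 20, after 15 min compound preincubation at room temperature. Fluorescence change, last versus first of five reads.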
JMJD2E inh – inhibitors of human JMJD2E histone demethylase; B2RXH2; JMJD2E catalytic domain, FDH-coupled NADH fluorescence (FDH is formaldehyde dehydrogenase); Potency, µM (highest dose often 57.1 µM), for the others: at the top dose activity change, negative = inhibition, usual class: inhibitors; 230,000 tested, 1.6% active; AID 2147;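 further: 0% = wells with enzyme and -100% = buffer wells without enzyme; nearly all actives have a fitted effect of over 50% in size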
Tau FP inhib – inhibitors of human tau fibril formation; P10636; Potency, µM (titrated, usually from 57.7 µM), for inactives: top-dose activity, negative = inhibition, actives largely listed as inhibitors; 280,000 tested, 0.39% active; K18 P301L tau heparin fibrillization, Alexa594 FP, 6 h; active means well fitted curve in the direction sought with a large enough effect; inconclusive means small, poorly fitted or top-dose-only effect, or another doubt; inactive means no such curve, though single readings can be large; an effect the other way counts as inactive or inconclusive; further: nearly all actives have a fitted effect of over 55% in size
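Recombinant K18 P301L […], labeled with Alexa 594 at 0.24 uM over 15 uM unlabeled; heparin inducer 20 uM final; 37 C, 6 hr; FP endpoint.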
* = called active by the depositor; u = inconclusive; x = not tested or not shown; ! = not active in a repeat; [ ] = remark or other dose. Rows were chosen to be rich in hits. Some 9.9% of all compounds tested hit in one or more screens of this group. Unless noted, the call rests on the fitted dose curve; in most records, active means well fitted inhibition curve with a large enough effect (not every such curve was filed as active); inconclusive means small, poorly fitted or top-dose-only effect, or another doubt; inactive means no such curve, though single readings can be large or run the other way. Unless noted, on the % scale 0 is the no-effect control and ±100 the full control effect; potency means the concentration at half of the fitted maximal effect.

SMILES | Tau fluor cs | ALDH1A1 block | Tau ThT inhib | HPGD block | JMJD2E inh | Tau FP inhib
NC(=O)CSc1ncc(-c2ccc([N+](=O)[O-])cc2)[nH]1 | -16% | u | u | x | 7% | -5%
CCSc1oc(-c2cccs2)nc1S(=O)(=O)c1ccc(Br)cc1 | u | x | u | x | x | -9%
Cn1c(=O)[nH]c(=O)c2c1nc(SCC(=O)O)n2CCc1ccccc1 | 4% | 6.3µM* | 2% | 13µM* | -6% | 4%
CCC(Sc1nc2cc3c(cc2c(=O)n1Cc1ccco1)OCO3)C(=O)Nc1ccccc1OC (stereo unspecified) | -11% | 1.1µM* | -7% | -16% | 6% | -3%
O=C(Cc1ccccc1)c1nc2ccccc2s1 | 13% | -1% | 15% | 22µM* | 9% | 2%
Cc1cc(C(=O)O)c2c(=O)n(C)c(=O)n(C)c2n1 | -8% | x | -3% | x | x | -12%
Cc1cc(N2CCCCC2)nc2ccc(NC(=O)c3ccc(Br)o3)cc12 | 25µM*[quencher] | u | 8.9µM* | -15% | u | u
CCn1c(=O)c([N+](=O)[O-])c(NCCc2ccccc2)c2ccccc21 | u | u | u | 16µM* | -1% | -9%
O=C(Nc1cccc2oc(=O)ccc12)c1ccc([N+](=O)[O-])cc1[N+](=O)[O-] | -8% | 7.9µM* | u | -13% | 0% | 5%
CCCc1[nH]nc2c1C(c1cc(OC)cc(OC)c1)C(C#N)=C(N)O2 (stereo unspecified) | -18% | -8% | -12% | -26% | -15% | -5%
COc1ccc(N2CCC(CNS(=O)(=O)c3cccc(C(F)(F)F)c3)C2)cc1 (stereo unspecified) | u | 8.9µM* | u | -19% | u | 9%
COc1ccc(Cn2nnc3c(=O)[nH]c(C4CCCN(C(=O)c5ccccc5)C4)nc32)cc1 (stereo unspecified) | 4% | 0% | 1% | 13µM* | -10% | 4%
O=C(c1ccccc1Cl)N1CCCC(c2nc3c(nnn3Cc3ccc(F)cc3F)c(=O)[nH]2)C1 (stereo unspecified) | -15% | x | u | x | x | 5%
O=C(Nc1sc2c(c1C(=O)NCc1ccccc1)CCCC2)c1cc(=O)c2cc(Cl)ccc2o1 | -9% | x | -16% | x | x | 10%
CCC(C)N=C1Sc2nc3ccc(C)cc3cc2CN1CCOC (stereo unspecified) | -3% | 14µM* | u | x | -9% | 0%
COc1cc(OC)c(NC(=O)c2csc3c2CCC(C)C3)cc1Cl (stereo unspecified) | -30% | x | -16% | x | x | 2%
Cc1cc(C)c(C#N)c(OCC(=O)c2ccc(Br)cc2)n1 | -16% | u | -9% | -18% | -3% | -9%
O=C(CCl)N1c2ccccc2OCC1c1ccccc1 (stereo unspecified) | 5% | 0% | 12% | 32µM* | 1% | 3%
O=C(/C=C/c1ccccc1Cl)NCCc1ccc(F)cc1 | -19% | 5% | -10% | -21% | -1% | -6%
COc1ccc(-n2c(=S)[nH]c3cc(C(=O)NCCCN4CCOCC4)ccc3c2=O)c(OC)c1 | -8% | 9% | -5% | x | 2% | -5%
CCN1C(=O)/C(=C2/C=Cc3ccccc3N2CC)SC1=S | u | 1% | 13µM* | x | -5% | 11%
Cc1ccc(-c2csc(=S)n2CC(=O)OCC(=O)NCc2ccco2)cc1 | -2% | u | -16% | -10% | -3% | -2%
Cc1cccc(NS(=O)(=O)c2ccc3c(c2)C(C)(C)C(=O)N3C)c1 | -5% | x | 2% | x | x | 0%
Cc1cc(N)n2ncc(-c3cccc(Br)c3)c2n1 | 16µM*[quencher] | u | u | u | u | 2%
COc1ccc(OCC(=O)NC(=S)Nc2ccc3c4c(cccc24)CC3)cc1 | -26% | 16µM* | -17% | u | -7% | u
SMILES | Tau fluor cs | ALDH1A1 block | Tau ThT inhib | HPGD block | JMJD2E inh | Tau FP inhib
Cc1cccc(NC(=O)C2CCN(c3nnc(-n4c(C)ccc4C)s3)CC2)c1C | -20% | x | u | x | x | -14%
COCCn1c(SCC#N)nnc1-c1ccc([N+](=O)[O-])cc1 | -4% | 0% | -14% | x | -6% | 4%
CCN(CC)S(=O)(=O)c1cccc(C(=O)NCC2CCCO2)c1 (stereo unspecified) | -2% | -5% | -5% | -20% | -1% | -2%
CSc1nc(N)c2ncn([C@@H]3O[C@H](COP(=O)(O)OP(=O)(O)O)[C@H](O)[C@H]3O)c2n1 | -11% | 6% | -7% | -7% | -5% | -9%
O=C(O)CCc1ccc(-c2cccs2)n1-c1ccc(C(=O)O)cc1 | -12% | 13µM* | u | -11% | u | -2%
CCN(c1ccc(OC)cc1)S(=O)(=O)c1ccc2[nH]c(=O)ccc2c1 | -25% | x | u | x | x | -11%
CCOC(=O)c1c(NC(=O)C2=C(C)NC(=S)NC2c2ccc(F)cc2F)sc(C)c1C (stereo unspecified) | -21% | 11µM* | -12% | -21% | u | 5%
CC(C)COc1ccccc1C1CC(=O)Nc2cc3c(cc21)OCO3 (stereo unspecified) | -20% | x | -14% | x | x | 5%
O=C1C2CCCCC2C(=O)N1c1ccc(NC2CCCCC2)c([N+](=O)[O-])c1 (stereo unspecified) | -27% | 10µM* | u | -29% | -11% | 6%
Cc1ccc(-n2nc(CO)c(C(=O)NCc3cccs3)n2)cc1C | -3% | x | 0% | x | x | -1%
CCOC(=O)c1sc(NC(=O)CN(CC(C)C)CC(C)C)c(C(=O)OCC)c1C | -8% | 22µM* | -12% | u | 0% | -2%
COCCNC(=O)CC(c1ccccc1)c1ccccc1 | 5% | 8% | 0% | 14µM* | -1% | 12%
CCOC(=O)c1ccc(CN(Cc2ccc(F)cc2)S(=O)(=O)c2ccc(F)c(C(=O)Nc3c(C)cccc3C)c2)cc1 | -3% | x | 4% | x | x | -10%
COc1ccc2[nH]c(=O)c(CN(Cc3ccco3)C(=O)c3ccccc3)cc2c1 | -2% | u | -13% | u | u | -5%
CC(/C=C1\SC(=S)N(CCCC(=O)Nc2ccc(C(=O)O)c(O)c2)C1=O)=C\c1ccccc1 | u | 6.3µM* | 5µM* | u | 7% | -9%
CCc1ccccc1NC(=O)Cn1nnc2sc3c(c2c1=O)CCC(C(C)(C)C)C3 (stereo unspecified) | -21% | x | -17% | x | x | -9%
CCCCCC(=O)NC(=S)NNC(=O)CC | -9% | u | u | -8% | 0% | -3%
O=c1c(C(c2ccc(O)cc2)c2c(O)nc3n(c2=O)CCS3)c(O)nc2n1CCS2 | -22% | 13µM* | u | 13µM* | 1% | -6%
O=C1NC2(CCCCC2)C(=O)N1/N=C/c1ccccc1Br | -7% | 4.5µM* | -7% | x | 4% | -2%
CCOC(=O)CCN1C(=O)[C@H]2[C@H]3[C@H](O)[C@H](O)C/C(=N/NC(=O)OCC)[C@H]3CC[C@@H]2C1=O | -2%[11.6 µM] | 5%[13.5 µM] | -1%[11.5 µM] | x | x | -5%[11.6 µM]
